Compound activity from PubChem.
LASV entry inh – blocks Lassa virus binding to or entry into cells; 300,000 compounds, 1.2% hits; Potency, µM (highest dose often 37.9 µM), inactives show top-dose activity change, negative = inhibition, actives largely listed as inhibitors; Lassa virus pseudotype entry inhibition, cell reporter; AID 540256; calls by dose curve; tested in HEK293 cells; note: potency is the fitted concentration of half-maximal effect; % is set by controls: 0 for no effect and ±100 for the full control effect; nearly all actives have a fitted effect of over 50% in size
HCV inhibitor – inhibitors of hepatitis C virus infection; 340,000 compounds, 3.4% hits; Potency, µM (doses to about 41.8 µM), without a hit: at the highest dose activity change, negative = inhibition, usual class: inhibitors; AID 651820; Huh7.5.1 HCVcc-Cre infection, luciferase reporter, 44 h; active = well fitted inhibition curve with a large enough effect; inconclusive = small, poorly fitted or top-dose-only effect, or another doubt; inactive = no such curve, though single readings can be large or run the other way; note: potency is the fitted concentration of half-maximal effect; % is set by controls: 0 for no effect and ±100 for the full control effect
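Luciferase read-out (15 sec integration) after a 15 min room-temperature substrate step quantifies HCVcc-Cre infection. Cells, 1,000 per well, had compound added 4 h post-plating, then virus at ~0.5 moi, and were cultured 44 h.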
FMDV antiviral – antivirals against foot and mouth disease virus; FMDV antiviral cell-based qHTS; Potency, µM (doses to about 57.9 µM), inactives show at the highest dose activity change, negative = inhibition, usual class: inhibitors; 410,000 compounds, 1.2% hits; AID 1159524; calls by dose curve; tested in HEK293T cells; note: read-out not given here; potency is the fitted concentration of half-maximal effect; % is set by controls: 0 for no effect and ±100 for the full control effect; nearly all actives have a fitted effect of over 45% in size
SARS PLP yeast – blocks SARS-CoV papain-like protease in a yeast assay | AID 485353 | 330,000 compounds, 0.19% hits | S. cerevisiae expressing SARS-CoV PLpro, growth rescue | Potency, µM (highest dose often 32.9 µM), for inactives: top-dose activity, positive = growth rescue, hits mostly activators; calls by dose curve; note: potency is the fitted concentration of half-maximal effect; 0% is about no effect; nearly all actives have a fitted effect of over 55% in size
MARV entry inh – inhibitors of Marburg virus binding or cell entry; Potency, µM (series often up to 37.8 µM), without a hit: at the highest dose activity change, negative = inhibition, actives largely listed as inhibitors; 300,000 compounds, 1.8% hits; AID 540276; Marburg virus pseudotyped entry inhibition, cell reporter; calls by dose curve; tested in HEK293 cells; note: potency is the fitted concentration of half-maximal effect; % is set by controls: 0 for no effect and ±100 for the full control effect
HCMV inh – human cytomegalovirus inhibition. HFF cells, HCMV-luciferase reporter, 72 h; active compounds read low. 410,000 compounds, 4.5% hits. activity change, negative = inhibition, % at 57.5 µM; in the data active = activity change below about -60%; inconclusive = no clear call, values can overlap the other calls; inactive = above about -39%; note: % is set by controls: 0 for no effect and ±100 for the full control effect
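Compounds were evaluated in HFFs infected with an HCMV luciferase reporter virus (MOI 1 PFU/cell). Luciferase in lysates collected 72 h post infection served as the replication measure.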
Starred values were filed as active, the others as inactive; ? = inconclusive; nt = no result given; ! = not active in a repeat; [ ] = another dose, or the depositor's remark. The list is not random: actives were taken first. Their share in the collection is about 8%.

SMILES	LASV entry inh	HCV inhibitor	FMDV antiviral	SARS PLP yeast	MARV entry inh	HCMV inh
Cn1c(=O)c2c(-c3ccccc3)n3c(c2n(C)c1=O)C(c1ccc([N+](=O)[O-])cc1)Nc1ccccc1-3 (stereo not given)	-24%[46.1 µM]	nt	-29%	nt	?	-68*
COc1cc(Cl)c(NS(=O)(=O)c2ccc(-c3coc(C)n3)cc2)c(OC)c1	11%[46.1 µM]	nt	?	nt	nt	-26
CC(=O)N1c2ccc(S(=O)(=O)N3CCC(C(=O)Nc4cccc(C)n4)CC3)cc2CC1C (stereo not given)	nt	1.3µM*	-19%	7%	nt	-87*
Cc1nc(NCc2c(F)cccc2F)sc1-c1ccn(CCN2CCOCC2)n1	nt	nt	-11%	nt	nt	nt
O=C(CN1C2=NCCCN2c2ccccc21)c1ccc2c(c1)OCO2	?	11µM*	nt	-1%	?	-28
O=C1c2cccc(NCCNCCO)c2C(=O)c2cccc(NCCNCCO)c21	?	?	0%	nt	5µM*	-99*
COc1ccc(Nc2nc(-c3sc(NC(C)=O)nc3C)cs2)cc1	nt	nt	nt	3.2µM*	-2%	nt
CC(C)CCn1c(SCc2ccc(F)cc2Cl)nc2ccsc2c1=O	?	nt	-22%	nt	nt	19
O=C(CN1CCCCCC1)Nc1ccc(Br)cc1	21%[14.3 µM]	nt	31%	12%	-21%	-10
C=CCn1cnc2c(c1=O)c1nc3ccccc3nc1n2/N=C/c1cc(OC)c(OC)c(OC)c1	-15%	?	-17%	-5%	-7%	-14
Cc1cc(C(=O)N/N=C/c2ccc[nH]2)n[nH]1	7%	1.4µM*	0%	0%	-2%[46.1 µM]	?
Cc1ccc(S(=O)(=O)NCC2COc3ccccc3O2)cc1 (stereo not given)	13%	0%	19%	-112%	19%	-26
COc1cc(NC(=O)c2cc(S(=O)(=O)N3CCC(C)CC3)cn2C)cc(OC)c1OC	1%[46.1 µM]	nt	29%	nt	nt	-102*
c1ccc2c(-c3csc(-c4ccncc4)n3)c[nH]c2c1	nt	?	26%	-6%	nt	0
COc1ccc(-c2c3c(=O)n(C)c(=O)n(C)c3c3n2-c2ccccc2NC3c2ccco2)cc1 (stereo not given)	0%[46.1 µM]	nt	?	nt	?	14
CCCN1CCN(c2ncnc3sc(C(=O)Nc4c(C)cc(C)cc4C)c(C)c23)CC1	15%[46.1 µM]	nt	?	nt	nt	?
CN(C)CCNC(=O)CC1(C)N=C(c2ccc(-c3ccccc3)cc2)N(C)O1 (stereo not given)	nt	nt	nt	nt	nt	-10
CCOc1ccc2[nH]c3c(NCCc4ccc(OC)c(OC)c4)ncnc3c2c1	?	13µM*	-20%	1%	?	-66*
CN(/N=C/c1cc(Br)cc(Br)c1O)c1cccc(C(F)(F)F)n1	?	-15%	?	-7%	-18%	-65*
CCc1ccc2oc(C(=O)Nc3cc(C)ccc3C)cc(=O)c2c1	12%[46.1 µM]	nt	-7%	nt	?	-34
Cc1coc2cc3oc(=O)c(CCC(=O)NCc4ccccn4)c(C)c3cc12	nt	1µM*	0%	-2%	nt	-28
O=C(c1ccc2c(=O)n(Cc3ccccc3)c(=S)[nH]c2c1)N1CCCC1	-7%[46.1 µM]	-25%	-9%	10%	?	?
Cc1cc2nc(-c3cccc(NC(=O)COc4ccc(C(C)C)cc4)c3)oc2cc1C	46%[46.1 µM]	nt	45%	nt	?	89
CC(=O)OCC1=C[C@@H]2OC(=O)C3=CO[C@@H](O[C@@H]4O[C@H](CO)[C@@H](O)[C@H](O)[C@H]4O)[C@H]1[C@@H]32	nt	5%	-16%	0%	nt	4
Cc1nn(C)c(Cl)c1CN1CCC(CO)(CCOc2ccccc2)CC1	11%	-20%	?	0%	?	-19
SMILES	LASV entry inh	HCV inhibitor	FMDV antiviral	SARS PLP yeast	MARV entry inh	HCMV inh
O=C(NCc1ccncc1)c1cc(-c2ccc(Cl)cc2)oc1C(F)(F)F	nt	11µM*	?	-13%	nt	-27
CCOC(=O)N1CCN(C(=O)C(C)N(c2ccc(Oc3ccccc3)cc2)S(C)(=O)=O)CC1 (stereo not given)	-28%	?	?	-2%	-26%	-65*
Cc1cccc(N2CCN(C(=O)CCS(=O)(=O)c3ccc4c(c3)oc(=O)n4C)CC2)c1C	?	11µM*	?	1%	-2%[46.1 µM]	-62*!
COCCn1cc(C(=S)N2CCOCC2)c2ccccc21	4%	3%	-15%	-4%	11%	15
CC1CCN(c2ccc(-c3cccc(NS(=O)(=O)c4cccs4)c3)nn2)CC1	-2%[46.1 µM]	nt	?	nt	nt	81
COc1ccc(NC(=O)CN(C)C(=O)c2ccc(S(=O)(=O)N3CCOCC3)cc2)cc1	nt	nt	-25%	nt	nt	-8
CCOc1ccc(CN(C)Cc2cc(=O)oc3c(C)c(C)ccc23)cc1OC	?	11µM*	?	nt	?	-15
O=C(c1ccc2c(=O)n(-c3ccccc3)c(=S)[nH]c2c1)N1CCCCC1	?	?	?	0%	?	-92*
C=CCN(C(=O)c1cccc(S(=O)(=O)N2CCN(C)CC2)c1)c1nc(-c2ccccc2)cs1	?	25µM*	?	-12%	?	-36
c1cc(Nc2ncnc3sc4c(c23)CCC4)ccn1	18%	12%	-16%	-1%	-3%	-63*
Cc1nn2c(NCC(C)C)c3c(nc2c1-c1ccccc1)CCC3	-18%	6.3µM*	-9%	5%	?	nt
C[C@H]1CC[C@H]2C(=O)N(Cc3ccccc3)C[C@@H](O)CN2[C@H]1c1cccc(Br)c1	?	nt	nt	nt	10%[14.2 µM]	nt
O=c1c2c(nc3cc(-c4ccccc4)[nH]n13)CCC2	4µM*	13%	-20%	-1%	-21%	51
Cc1cc(S(=O)(=O)N2CCN(Cc3ccc4c(c3)OCO4)CC2)cc(C)c1N1CCCC1=O	-9%	11%	?	-5%	-18%	-96*
Nc1ncnc(Nc2ccccn2)c1[N+](=O)[O-]	3%	?	-17%	0%	-1%[46.1 µM]	-27
O=C(Nc1ccc(N2CCN(C(=O)c3ccccc3)CC2)cc1)c1ccc([N+](=O)[O-])o1	nt	?	?	-5%	nt	-101*
CCOc1cc(CNc2ccc(N(C)C)cc2)cc(Br)c1OCC(=O)NC(C)(C)C	?	11µM*	14µM*	-22%	-10%	-18
O=C(NC1CC(=O)N(c2ccccc2)C1)c1ccc(S(=O)(=O)N2CCCCC2)cc1 (stereo not given)	9%[46.1 µM]	nt	-23%	nt	nt	23
OC(CN1CCN(Cc2ccccc2)CC1)Cn1c2ccccc2c2ccccc21 (stereo not given)	-25%	11µM*	-19%	-13%	?	-28
COc1cc(/C=C2/SC(N)=NC2=O)ccc1Oc1ccc([N+](=O)[O-])cc1[N+](=O)[O-]	?	10%	-24%	-14%	?	-70*
CNC(=O)c1c(NC(=O)c2cc(=O)c3ccccc3o2)sc2c1CCC2	-3%[46.1 µM]	nt	22%	nt	nt	31
O=C(NCCCn1ccnc1)c1ccc(N2CCCCCC2)c([N+](=O)[O-])c1	?	-11%	-11%	-3%	?	-61*
CC[n+]1c(C)n(C)c2cc(S(=O)(=O)N(C)C)ccc21	20%	8%	-4%	1%	20%[14.2 µM]	-4
CCS(=O)(=O)c1ncc(Cl)c(C(=O)Nc2c(C(=O)Nc3cccc(C)c3)oc3ccccc23)n1	?	nt	-17%	nt	39%[46.1 µM]	19
Cc1cccc(NC(=O)C2CCCN(S(=O)(=O)c3cccc4nonc34)C2)c1C (stereo not given)	9%[46.1 µM]	nt	4%	nt	-10%[46.1 µM]	-20
CCOc1ccc(CNC(=O)C2CCCN(c3nc4c(C)cc(C)cc4s3)C2)cc1 (stereo not given)	nt	nt	32%	nt	9%[46.1 µM]	38
